Data taken from PubChem BioAssay (NCATS).
Results filed as inconclusive are left out. The source made the active and inactive calls. Calls come from the whole dose curve; as a rule, active = well fitted inhibition curve with a large enough effect; inconclusive = small, poorly fitted or top-dose-only effect; inactive = flat fitted curve, though single readings scatter.

Experiments:
Assay in all cases: qHTS profiling for inhibitors of Plasmodium falciparum proliferation (AID 504749); note: nearly all actives have a fitted effect of over 60% in size
Details in all cases: P. falciparum in erythrocytes, SYBR Green DNA, 72 h; series mostly up to 28.7 µM
CP252 = test system: CP252
Summary of the method: (§1)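 In a 72 h erythrocytic culture (37 C, humidified, 5% CO2) at 2.5% hematocrit and 0.3% starting parasitemia, compounds were tested; SYBR Green I in detergent lysis buffer stained parasite DNA overnight.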

CP256 = test system: CP256
Summary of the method: as §1

CP262 = test system: CP262
Summary of the method: as §1

CP265 = test system: CP265
Summary of the method: as §1

CP268 = test system: CP268
Summary of the method: as §1

CP269 = test system: CP269
Summary of the method: as §1

CP286 = test system: CP286
Summary of the method: as §1

CP291 = test system: CP291
Summary of the method: as §1

CP297 = test system: CP297
Summary of the method: as §1

CP305 = test system: CP305
Summary of the method: as §1

CP315 = test system: CP315
Summary of the method: as §1

CP325 = test system: CP325
Summary of the method: as §1

CP329 = test system: CP329
Summary of the method: as §1

CP335 = test system: CP335
Summary of the method: as §1

DFO2036 = test system: DFO2036
Summary of the method: as §1

DIV17 = test system: DIV17
Summary of the method: as §1

DIV30 = test system: DIV30
Summary of the method: as §1

Dd2 = test system: Dd2
Summary of the method: as §1

ECU = test system: ECU
Summary of the method: as §1

FAB9 = test system: FAB9
Summary of the method: as §1

GB4 = test system: GB4
Summary of the method: as §1

HB3 = test system: HB3
Summary of the method: as §1

JCK = test system: JCK
Summary of the method: as §1

N140 = test system: N140
Summary of the method: as §1

P93_24 = test system: P93_24
Summary of the method: as §1

P94_40 = test system: P94_40
Summary of the method: as §1

PAD = test system: PAD
Summary of the method: as §1

PC49 = test system: PC49
Summary of the method: as §1

SC27B = test system: SC27B
Summary of the method: as §1

TAB109 = test system: TAB109
Summary of the method: as §1

TAB113 = test system: TAB113
Summary of the method: as §1

TAB165 = test system: TAB165
Summary of the method: as §1

Measured: Potency

CO[C@H]1[C@@H](O)CC(OC2[C@@H](O)CC(OC3[C@@H](O)C[C@H](OC4CC[C@@]5(C)C(CCC6C5CC(O)[C@]5(C)[C@H](C7=CC(=O)OC7)CCC65O)C4)O[C@@H]3C)O[C@@H]2C)O[C@@H]1C (some centres not stated)
inactive: CP252 | CP256 | CP262 | CP265 | CP268 | CP269 | CP286 | CP291 | CP297 | CP305 | CP315 | CP325 | CP329 | CP335 | DFO2036 | DIV17 | DIV30 | Dd2 | ECU | FAB9 | GB4 | HB3 | JCK | N140 | P93_24 | P94_40 | PAD | PC49 | SC27B | TAB109 | TAB113 | TAB165
